PubChem BioAssay (Tox21)
Records with an inconclusive call do not appear. The source made the active and inactive calls. Unless noted, calls follow the shape of the dose curve; as a rule, active = well fitted curve in the direction sought with a large enough effect in the repeat runs; inconclusive = weak or mixed curves; inactive = no such curve, though single readings can be large; an effect the other way counts as inactive or inconclusive.

Tests used:
[1] = qHTS assay to identify small molecule antagonists of the glucocorticoid receptor (GR) signaling pathway - cell viability counter screen (AID 720693); also: nearly all actives have a fitted effect of over 55% in size
[2] = qHTS assay for identifying genotoxic compounds that show differential cytotoxicity against isogenic chicken DT40 cell lines with known DNA damage response pathways - wild type cell line (AID 743012); also: nearly all actives have a fitted effect of over 60% in size; also: potency is read from the fitted curve at half-maximal effect
How it was run: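 Luminescent ATP viability signal (CellTiter-Glo, 30 min RT) recorded after wild type DT40 cells were incubated with compounds for 40 h at 37 C/5% CO2.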

[3] = qHTS assay for identifying genotoxic compounds that show differential cytotoxicity against isogenic chicken DT40 cell lines with known DNA damage response pathways - Rad54/Ku70 mutant cell line (AID 743015); also: nearly all actives have a fitted effect of over 60% in size; also: potency is read from the fitted curve at half-maximal effect
[4] = qHTS assay to identify small molecule antagonists of the androgen receptor (AR) signaling pathway - cell viability counter screen (AID 743033; also: nearly all actives have a fitted effect of over 45% in size)
[5] = qHTS assay to identify small molecule antagonists of the androgen receptor (AR) signaling pathway using the MDA cell line - cell viability counter screen (AID 743041; also: nearly all actives have a fitted effect of over 45% in size)
How it was run: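 qHTS viability read-out; MDA-kb2 AR-luc; R1881-stimulated; 16 h exposure at 37C, 0% CO2; CellTiter-Fluor, 30 min; fluorescence intensity.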

[6] = qHTS assay to identify small molecule antagonists of the thyroid receptor (TR) signaling pathway - cell viability counter screen (AID 743064); also: nearly all actives have a fitted effect of over 50% in size
How it was run: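 Same-well viability check: GH3.TRE-Luc cells stimulated with 1 nM T3 alongside test compound for 23.5 h, followed by CellTiter-Fluor fluorescence.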

[7] = qHTS assay to identify small molecule antagonists of the thyroid receptor (TR) signaling pathway (AID 743065); also: nearly all actives have a fitted effect of over 55% in size; also: potency is read from the fitted curve at half-maximal effect; as to activity, negative = inhibition: series mostly up to about 70 µM
How it was run: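 GH3.TRE-Luc rat pituitary cells carrying two TR response elements driving luciferase were plated for 4 h, given compound plus 1 nM T3 (final), and incubated 23.5 h at 37 C. ONE-Glo luminescence measured reporter inhibition; CellTiter-Fluor fluorescence tracked cytotoxicity.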

[8] = test system: thyroid hormone receptor (rat, GH3 cells); experiment: qHTS assay to identify small molecule agonists of the thyroid receptor (TR) signaling pathway (AID 743066; calls by dose curve)
[9] = qHTS assay to identify small molecule antagonists of the estrogen receptor alpha (ER-alpha) signaling pathway - cell viability counter screen (AID 743074; calls by dose curve; also: nearly all actives have a fitted effect of over 45% in size)
[10] = qHTS assay to identify small molecule antagonists of the estrogen receptor alpha (ER-alpha) signaling pathway using the BG1 cell line - cell viability counter screen (AID 743081);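 also: compound given together with 17beta-estradiol as the ER stimulus; series mostly up to about 70 µM; nearly all actives have a fitted effect of over 45% in size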
[11] = target: Estrogen receptor (Homo sapiens) (UniProt P03372); experiment: qHTS assay to identify small molecule agonists of the estrogen receptor alpha (ER-alpha) signaling pathway (AID 743075; calls by dose curve)
Estrogen receptor (Homo sapiens), sequence (P03372 whole entry, looked up): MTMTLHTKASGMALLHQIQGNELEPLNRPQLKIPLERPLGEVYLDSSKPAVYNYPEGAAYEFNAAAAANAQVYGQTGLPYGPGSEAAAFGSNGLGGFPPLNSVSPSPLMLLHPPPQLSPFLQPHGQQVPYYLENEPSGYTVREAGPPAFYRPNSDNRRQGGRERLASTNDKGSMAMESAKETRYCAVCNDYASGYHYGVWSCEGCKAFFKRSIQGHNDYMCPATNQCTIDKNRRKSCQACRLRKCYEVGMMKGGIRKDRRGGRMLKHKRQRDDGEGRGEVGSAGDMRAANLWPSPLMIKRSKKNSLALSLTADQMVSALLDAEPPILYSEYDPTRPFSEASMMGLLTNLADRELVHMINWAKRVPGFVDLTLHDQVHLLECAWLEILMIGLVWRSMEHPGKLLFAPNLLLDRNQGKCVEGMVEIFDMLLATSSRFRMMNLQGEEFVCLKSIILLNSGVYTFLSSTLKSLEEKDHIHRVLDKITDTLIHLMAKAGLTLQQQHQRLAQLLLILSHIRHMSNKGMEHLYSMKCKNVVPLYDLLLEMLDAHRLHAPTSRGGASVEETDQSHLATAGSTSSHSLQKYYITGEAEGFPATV

[12] = target: Estrogen receptor (Homo sapiens) (UniProt P03372); experiment: qHTS assay to identify small molecule agonists of the estrogen receptor alpha (ER-alpha) signaling pathway using the BG1 cell line (AID 743079); also: nearly all actives have a fitted effect of over 20% in size; also: potency is read from the fitted curve at half-maximal effect
[13] = target: Aromatase (Homo sapiens) (UniProt P11511); experiment: qHTS assay to identify aromatase inhibitors (AID 743083); also: series mostly up to about 70 µM; nearly all actives have a fitted effect of over 55% in size
Aromatase (Homo sapiens), sequence (P11511 whole entry, looked up): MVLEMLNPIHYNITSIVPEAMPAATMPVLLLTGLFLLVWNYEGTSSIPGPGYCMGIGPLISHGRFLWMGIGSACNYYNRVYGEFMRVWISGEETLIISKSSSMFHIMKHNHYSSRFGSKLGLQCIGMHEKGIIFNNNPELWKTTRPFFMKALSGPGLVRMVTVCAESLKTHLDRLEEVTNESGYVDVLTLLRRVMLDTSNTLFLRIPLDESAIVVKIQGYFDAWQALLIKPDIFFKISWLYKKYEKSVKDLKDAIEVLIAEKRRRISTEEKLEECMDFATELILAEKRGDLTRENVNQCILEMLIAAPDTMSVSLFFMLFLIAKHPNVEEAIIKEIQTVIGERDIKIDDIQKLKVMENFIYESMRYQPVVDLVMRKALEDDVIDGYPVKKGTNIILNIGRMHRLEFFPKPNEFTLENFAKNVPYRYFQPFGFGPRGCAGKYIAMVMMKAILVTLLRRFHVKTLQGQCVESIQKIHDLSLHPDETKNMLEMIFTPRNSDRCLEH

[14] = qHTS assay to identify small molecule antagonists of the estrogen receptor alpha (ER-alpha) signaling pathway using the BG1 cell line (AID 743080; calls by dose curve;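 also: BG1 cells stimulated with 17beta-estradiol alongside compound; series mostly up to about 70 µM; nearly all actives have a fitted effect of over 25% in size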)
How it was run: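 Quantitative HTS on the Tox21 10K library: BG1 cells with endogenous ER-alpha and ERE-luciferase reporter, 17beta-estradiol stimulation, 21.5 h compound exposure, luminescence endpoint with parallel fluorescence cytotoxicity counter-read.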

[15] = target: Estrogen receptor (Homo sapiens) (UniProt P03372); experiment: qHTS assay to identify small molecule antagonists of the estrogen receptor alpha (ER-alpha) signaling pathway (AID 743069; active = well fitted curve in the direction sought with a large enough effect in the signal ratio in the repeat runs, not every such curve was filed as active; the % refers to the signal ratio)
How it was run: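 Screening used a UAS-driven beta-lactamase reporter integrated into HEK293 cells expressing ER-alpha, stimulated with 17beta-estradiol alongside test compounds over 18 hr at 37C; signal came from LiveBLAzer B/G FRET fluorescence.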

[16] = target: Androgen receptor (Homo sapiens) (UniProt P10275); experiment: qHTS assay to identify small molecule antagonists of the androgen receptor (AR) signaling pathway (AID 743035; active = well fitted inhibition curve with a large enough effect in the signal ratio in the repeat runs, not every such curve was filed as active; the % refers to the signal ratio)
Androgen receptor (Homo sapiens), sequence (P10275 whole entry, looked up): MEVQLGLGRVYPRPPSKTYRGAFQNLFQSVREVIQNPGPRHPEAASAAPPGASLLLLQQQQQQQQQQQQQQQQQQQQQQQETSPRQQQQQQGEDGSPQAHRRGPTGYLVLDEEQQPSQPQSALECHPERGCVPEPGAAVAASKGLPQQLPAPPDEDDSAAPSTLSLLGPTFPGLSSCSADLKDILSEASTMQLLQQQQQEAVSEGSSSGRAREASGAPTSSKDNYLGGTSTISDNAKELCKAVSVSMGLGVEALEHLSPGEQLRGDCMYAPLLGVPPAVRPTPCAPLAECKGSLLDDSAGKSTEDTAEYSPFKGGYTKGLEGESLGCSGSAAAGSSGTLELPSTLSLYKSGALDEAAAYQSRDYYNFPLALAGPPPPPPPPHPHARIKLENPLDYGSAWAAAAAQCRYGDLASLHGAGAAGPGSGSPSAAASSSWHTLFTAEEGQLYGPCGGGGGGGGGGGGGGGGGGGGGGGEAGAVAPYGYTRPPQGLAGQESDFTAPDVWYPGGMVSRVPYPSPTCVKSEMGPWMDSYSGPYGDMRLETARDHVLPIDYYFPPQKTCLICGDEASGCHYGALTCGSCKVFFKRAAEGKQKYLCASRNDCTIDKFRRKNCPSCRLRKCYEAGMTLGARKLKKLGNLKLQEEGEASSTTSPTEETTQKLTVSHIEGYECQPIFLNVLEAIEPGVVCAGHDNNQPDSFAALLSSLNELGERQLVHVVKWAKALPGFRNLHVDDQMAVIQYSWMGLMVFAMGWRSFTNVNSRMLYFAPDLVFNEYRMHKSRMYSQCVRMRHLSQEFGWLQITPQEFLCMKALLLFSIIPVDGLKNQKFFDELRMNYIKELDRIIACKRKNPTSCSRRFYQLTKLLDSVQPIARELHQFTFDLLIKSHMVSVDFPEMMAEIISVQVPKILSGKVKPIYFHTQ
How it was run: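 Quantitative HTS of the Tox21 10K library used HEK293 AR-UAS-bla cells stimulated with R1881 alongside compound for 16 h at 37C, followed by beta-lactamase FRET detection (LiveBLAzer B/G, 2 h, RT).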

[17] = target: Androgen receptor (Homo sapiens) (UniProt P10275); experiment: qHTS assay to identify small molecule agonists of the androgen receptor (AR) signaling pathway (AID 743036; active = well fitted activation curve with a large enough effect in the signal ratio in the repeat runs, with a control signal flat, not every such curve was filed as active; the % refers to the signal ratio)
How it was run: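 Agonist activity was scored by beta-lactamase reporter fluorescence in stably transfected HEK293 cells exposed to compounds for 16 h at 37C and 5% CO2. Substrate loading took 2 h at room temperature.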

[18] = target: Androgen receptor (Homo sapiens) (UniProt P10275); experiment: qHTS assay to identify small molecule agonists of the androgen receptor (AR) signaling pathway using the MDA cell line (AID 743040; also: nearly all actives have a fitted effect of over 20% in size)
How it was run: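 Agonist activity is measured as luciferase luminescence in human MDA-kb2 cells whose MMTV reporter responds to both AR and GR. Compounds in DMSO incubate 16 h at 37C, 0% CO2, and ONE-Glo is read after 30 min.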

[19] = target: Androgen receptor (Homo sapiens) (UniProt P10275); experiment: qHTS assay to identify small molecule antagonists of the androgen receptor (AR) signaling pathway using the MDA cell line (AID 743042; also: nearly all actives have a fitted effect of over 55% in size)
How it was run: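 MDA-kb2 cells (human breast carcinoma, stably carrying an MMTV-luciferase reporter responsive to AR and GR) were plated at 3,000 cells/well and preincubated 5 hr at 37C, then given compound plus R1881 agonist for 16 h. ONE-Glo luminescence was read.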

[20] = qHTS assay for identifying genotoxic compounds that show differential cytotoxicity against isogenic chicken DT40 cell lines with known DNA damage response pathways - Rev3 mutant cell line (AID 743014); also: nearly all actives have a fitted effect of over 55% in size; also: potency is read from the fitted curve at half-maximal effect
% is scaled to controls: 0 for no effect and ±100 for the full control effect.

CCCCCCc1ccc(-c2ccc(C#N)cc2)cc1
inactive: Potency [1] | Potency [2] | Potency [3] | Potency [4] | Potency [5] | Potency [6] | Potency [7] | Potency [8] | Potency [9] | Potency [10]

C[C@H]1C[C@H]2[C@@H]3CCC4=CC(=O)C=C[C@]4(C)[C@@]3(Cl)[C@@H](O)C[C@]2(C)[C@@]1(O)C(=O)CO
inactive: Potency [1] | Potency [2] | Potency [3] | Potency [4] | Potency [5] | Potency [6] | Potency [7] | Potency [8] | Potency [9] | Potency [11] | Potency [12] | Potency [10] | Potency [13]

CCNc1cc(O)ccc1C
inactive: Potency [1] | Potency [2] | Potency [3] | Potency [4] | Potency [5] | Potency [6] | Potency [7] | Potency [8] | Potency [9] | Potency [11] | Potency [12] | Potency [14] | Potency [10] | Potency [13]

COCC(C)OC(C)=O (centres undefined)
inactive: Potency [1] | Potency [2] | Potency [3] | Potency [4] | Potency [5] | Potency [6] | Potency [7] | Potency [8] | Potency [15] | Potency [9] | Potency [14] | Potency [10] | Potency [13]

CCO[C@H](Cc1ccc(OCCc2ccc(OS(C)(=O)=O)cc2)cc1)C(=O)O
inactive: Potency [1] | Potency [2] | Potency [3] | Potency [4] | Potency [16] | Potency [17] | Potency [18] | Potency [5] | Potency [19] | Potency [6] | Potency [7] | Potency [8] | Potency [15] | Potency [11] | Potency [12] | Potency [14] | Potency [10] | Potency [13]

O=C(NCCO[N+](=O)[O-])c1cccnc1
inactive: Potency [1] | Potency [2] | Potency [3] | Potency [4] | Potency [5] | Potency [6] | Potency [7] | Potency [8] | Potency [9] | Potency [10] | Potency [13]

CCN(CC)CCNC(=O)c1cc(Br)c(N)cc1OC
inactive: Potency [1] | Potency [2] | Potency [3] | Potency [4] | Potency [5] | Potency [6] | Potency [7] | Potency [8] | Potency [9] | Potency [11] | Potency [12] | Potency [14] | Potency [10] | Potency [13]

O=C1c2ccccc2S(=O)(=O)N1CCCCN1CCN(c2ncccn2)CC1
inactive: Potency [1] | Potency [2] | Potency [3] | Potency [4] | Potency [5] | Potency [6] | Potency [7] | Potency [8] | Potency [15] | Potency [9] | Potency [11] | Potency [12] | Potency [14] | Potency [10] | Potency [13]

COC(C)(C)CCO
inactive: Potency [1] | Potency [2] | Potency [3] | Potency [4] | Potency [5] | Potency [6] | Potency [7] | Potency [8] | Potency [9] | Potency [10] | Potency [13]

O=C(O)C1(C(=O)Nc2ccc(Cl)cc2Cl)CC1
active: Potency [2] 61.1 µM | Potency [20] 68.6 µM | Potency [7] 68.6 µM
inactive: Potency [1] | Potency [18] | Potency [5] | Potency [19] | Potency [6] | Potency [8] | Potency [11] | Potency [12] | Potency [10] | Potency [13]

C=CCOc1ccccc1OCC(O)CNC(C)C (centres undefined)
inactive: Potency [1] | Potency [2] | Potency [3] | Potency [4] | Potency [5] | Potency [6] | Potency [7] | Potency [8] | Potency [9] | Potency [11] | Potency [12] | Potency [14] | Potency [13]

O=C1C(O)=C(O)C(=O)C(O)=C1O
inactive: Potency [1] | Potency [2] | Potency [3] | Potency [4] | Potency [5] | Potency [6] | Potency [7] | Potency [8] | Potency [9] | Potency [11] | Potency [12] | Potency [14] | Potency [10] | Potency [13]

CC(C)(C)Cl
inactive: Potency [1] | Potency [2] | Potency [3] | Potency [4] | Potency [5] | Potency [6] | Potency [7] | Potency [8] | Potency [11] | Potency [14] | Potency [10] | Potency [13]
active: Potency [12] 64.4 µM

CN(C)c1ccc(/C=C/c2ccc([N+](=O)[O-])cc2)cc1
inactive: viability change, negative = cytotoxic [1] 6.19% [at 7.04 µM] | activity, negative = cytotoxicity [20] -15.9% [at 8.53 µM] | activity change, negative = cytotoxicity [3] 1.06% [at 8.55 µM] | activity change, negative = cytotoxicity [4] 7.66% [at 7.04 µM] | viability change, negative = cytotoxic [5] -4.28% [at 8.47 µM] | activity change, negative = cytotoxic [6] 14.3% [at 8.44 µM] | activity, negative = cytotoxicity [9] -15.2% [at 6.72 µM] | activity change, negative = cytotoxicity [10] 18.2% [at 8.47 µM] | activity, negative = inhibition [13] 68.2% [at 8.47 µM]

O=C(O)c1nc(Cl)c(Cl)c(Cl)c1Cl
active: Potency [3] 61.1 µM
inactive: Potency [1] | Potency [20] | Potency [4] | Potency [5] | Potency [6] | Potency [7] | Potency [8] | Potency [9] | Potency [10]

C1CCCNCCC1
inactive: Potency [1] | Potency [20] | Potency [3] | Potency [4] | Potency [5] | Potency [7] | Potency [8] | Potency [9] | Potency [10] | Potency [13]

CC(=O)[O][Al]
inactive: Potency [1] | Potency [20] | Potency [3] | Potency [4] | Potency [5] | Potency [6] | Potency [8] | Potency [9] | Potency [10] | Potency [13]

OC(CN1CCC(Cc2ccc(F)cc2)CC1)c1ccc(Cl)cc1 (centres undefined)
active: Potency [20] 1.68 µM | Potency [3] 2.11 µM
inactive: Potency [1] | Potency [4] | Potency [16] | Potency [17] | Potency [18] | Potency [5] | Potency [19] | Potency [8] | Potency [9] | Potency [10] | Potency [13]
